Tests used:
Experiment in all cases: log2 ratio of Biotin-Ahx-Ub-VS probe labelling (fragment/DMSO); higher = less target engagement (more negative = stronger competition), active = hit call of the paper (q ≤ 0.05, log2 ratio ≤ -1)
Details in all cases: compound concentration: 200 uM; treatment time: 3 h
ALG13 = biological target: T1, ALG13 (UniProt Q9NP73)
T1 sequence (whole entry): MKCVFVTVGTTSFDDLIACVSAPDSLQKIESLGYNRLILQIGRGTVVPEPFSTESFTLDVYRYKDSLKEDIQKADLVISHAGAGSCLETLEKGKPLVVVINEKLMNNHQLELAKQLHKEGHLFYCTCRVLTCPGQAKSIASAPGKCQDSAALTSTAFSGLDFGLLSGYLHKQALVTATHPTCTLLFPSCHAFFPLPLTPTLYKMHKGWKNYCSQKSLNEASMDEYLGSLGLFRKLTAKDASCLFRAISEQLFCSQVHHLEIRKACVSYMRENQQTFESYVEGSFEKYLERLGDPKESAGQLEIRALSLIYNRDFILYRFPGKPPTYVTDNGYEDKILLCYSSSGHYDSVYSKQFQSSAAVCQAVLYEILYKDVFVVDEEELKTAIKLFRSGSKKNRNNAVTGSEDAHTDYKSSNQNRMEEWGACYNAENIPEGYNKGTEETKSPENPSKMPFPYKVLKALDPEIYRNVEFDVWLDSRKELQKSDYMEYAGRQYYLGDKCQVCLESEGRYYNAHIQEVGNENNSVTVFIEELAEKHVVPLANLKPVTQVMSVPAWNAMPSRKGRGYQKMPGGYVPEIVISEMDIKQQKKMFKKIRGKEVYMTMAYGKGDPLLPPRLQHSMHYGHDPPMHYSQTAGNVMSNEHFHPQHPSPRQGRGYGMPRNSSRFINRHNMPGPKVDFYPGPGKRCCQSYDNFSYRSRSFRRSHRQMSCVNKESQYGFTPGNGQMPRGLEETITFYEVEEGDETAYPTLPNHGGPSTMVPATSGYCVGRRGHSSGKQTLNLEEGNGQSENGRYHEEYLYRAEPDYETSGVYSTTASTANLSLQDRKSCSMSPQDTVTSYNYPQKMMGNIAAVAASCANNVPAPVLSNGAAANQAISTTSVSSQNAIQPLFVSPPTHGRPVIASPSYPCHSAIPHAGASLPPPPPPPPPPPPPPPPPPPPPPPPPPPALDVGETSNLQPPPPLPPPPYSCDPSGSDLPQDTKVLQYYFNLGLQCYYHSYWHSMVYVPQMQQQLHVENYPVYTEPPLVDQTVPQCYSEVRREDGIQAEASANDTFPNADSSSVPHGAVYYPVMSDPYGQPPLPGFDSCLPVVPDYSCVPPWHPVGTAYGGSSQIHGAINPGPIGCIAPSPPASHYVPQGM
Procedure, shortened: (§1)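 Fragment (200 µM) or vehicle was incubated for 3 h with triplicate HEK293T lysate samples of 495 µg, which were then treated with Biotin-Ahx-Ub-VS at 0.5 µM final for 1 h. Labelled DUBs were enriched on NeutrAvidin, digested with LysC and trypsin, and analysed by diaPASEF LC-MS/MS. Values are average log2 fragment/vehicle ratios from an unpaired t-test on global-median-normalised Spectronaut label-free quantities, using proteins with ≥2 unique peptides.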

ATXN3 = ATXN3 (UniProt P54252)
Procedure, shortened: as §1

BAP1 = biological target: T2, BAP1 (UniProt Q92560)
T2 sequence (whole entry): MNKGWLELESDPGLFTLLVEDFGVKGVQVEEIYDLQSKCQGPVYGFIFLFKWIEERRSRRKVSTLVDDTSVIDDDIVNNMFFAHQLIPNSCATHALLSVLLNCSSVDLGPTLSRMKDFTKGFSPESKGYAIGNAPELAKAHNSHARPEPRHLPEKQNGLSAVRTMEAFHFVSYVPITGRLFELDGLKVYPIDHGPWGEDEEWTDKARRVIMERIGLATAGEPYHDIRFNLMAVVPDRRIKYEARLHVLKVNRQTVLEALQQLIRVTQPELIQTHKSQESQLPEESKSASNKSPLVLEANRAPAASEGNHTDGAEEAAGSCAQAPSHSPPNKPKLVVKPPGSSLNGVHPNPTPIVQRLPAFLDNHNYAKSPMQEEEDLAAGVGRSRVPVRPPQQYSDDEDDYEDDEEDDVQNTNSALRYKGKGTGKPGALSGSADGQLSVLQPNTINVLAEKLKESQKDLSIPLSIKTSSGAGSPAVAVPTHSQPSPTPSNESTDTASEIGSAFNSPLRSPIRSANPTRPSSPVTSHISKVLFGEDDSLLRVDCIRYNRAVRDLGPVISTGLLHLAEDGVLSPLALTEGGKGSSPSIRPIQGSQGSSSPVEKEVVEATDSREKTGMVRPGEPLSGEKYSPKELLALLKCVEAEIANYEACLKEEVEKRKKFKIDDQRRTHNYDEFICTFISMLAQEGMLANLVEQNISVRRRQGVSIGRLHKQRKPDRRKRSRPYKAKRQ
Procedure, shortened: as §1

EIF3F = EIF3F (UniProt O00303)
Procedure, shortened: as §1

EIF3H = EIF3H (UniProt O15372)
Procedure, shortened: as §1

FAM105A = biological target: T3, FAM105A (UniProt Q9NUU6)
T3 sequence (whole entry): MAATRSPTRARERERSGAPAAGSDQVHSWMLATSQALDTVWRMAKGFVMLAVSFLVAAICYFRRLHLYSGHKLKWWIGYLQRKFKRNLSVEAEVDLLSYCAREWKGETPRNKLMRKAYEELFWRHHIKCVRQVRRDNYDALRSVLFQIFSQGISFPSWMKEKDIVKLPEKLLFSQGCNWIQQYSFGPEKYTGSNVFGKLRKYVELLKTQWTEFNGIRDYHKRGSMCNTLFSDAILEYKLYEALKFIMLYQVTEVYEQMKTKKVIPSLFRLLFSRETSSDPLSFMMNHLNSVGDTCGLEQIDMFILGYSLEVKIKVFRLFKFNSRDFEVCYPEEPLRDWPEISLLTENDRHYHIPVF
Procedure, shortened: as §1

OTUB1 = OTUB1 (UniProt Q96FW1)
Procedure, shortened: as §1

OTUD4 = biological target: T4, OTUD4 (UniProt Q01804)
T4 sequence (whole entry): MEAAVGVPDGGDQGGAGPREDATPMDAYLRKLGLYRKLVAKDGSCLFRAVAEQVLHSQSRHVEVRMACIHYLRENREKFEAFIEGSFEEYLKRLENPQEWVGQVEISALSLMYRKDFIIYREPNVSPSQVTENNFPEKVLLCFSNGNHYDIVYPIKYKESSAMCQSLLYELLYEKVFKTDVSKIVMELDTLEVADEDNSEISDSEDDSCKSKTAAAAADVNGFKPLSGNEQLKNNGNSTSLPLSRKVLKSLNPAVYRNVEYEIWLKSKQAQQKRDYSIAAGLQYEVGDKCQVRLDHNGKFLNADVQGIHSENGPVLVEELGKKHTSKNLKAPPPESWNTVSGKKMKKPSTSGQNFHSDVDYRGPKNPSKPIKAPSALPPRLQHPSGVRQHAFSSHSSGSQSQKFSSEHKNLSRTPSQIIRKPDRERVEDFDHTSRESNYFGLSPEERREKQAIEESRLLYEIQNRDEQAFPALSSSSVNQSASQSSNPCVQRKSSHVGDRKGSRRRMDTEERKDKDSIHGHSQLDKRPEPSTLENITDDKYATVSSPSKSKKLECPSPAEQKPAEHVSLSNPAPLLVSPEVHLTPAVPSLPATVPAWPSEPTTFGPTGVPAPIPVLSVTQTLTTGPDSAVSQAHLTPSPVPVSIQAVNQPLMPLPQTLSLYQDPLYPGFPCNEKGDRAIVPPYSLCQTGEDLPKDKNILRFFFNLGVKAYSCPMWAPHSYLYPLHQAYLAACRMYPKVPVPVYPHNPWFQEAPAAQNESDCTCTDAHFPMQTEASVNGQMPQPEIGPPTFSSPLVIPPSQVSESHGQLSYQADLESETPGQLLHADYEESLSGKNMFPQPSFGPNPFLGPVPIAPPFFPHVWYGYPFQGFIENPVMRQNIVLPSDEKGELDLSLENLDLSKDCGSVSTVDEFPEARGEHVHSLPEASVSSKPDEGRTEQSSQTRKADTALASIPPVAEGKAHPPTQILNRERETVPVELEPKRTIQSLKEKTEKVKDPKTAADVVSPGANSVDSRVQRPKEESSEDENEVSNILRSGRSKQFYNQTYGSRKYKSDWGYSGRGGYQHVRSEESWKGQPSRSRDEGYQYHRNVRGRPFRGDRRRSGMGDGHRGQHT
Procedure, shortened: as §1

OTUD5 = biological target: T5, OTUD5 (UniProt Q96G74)
T5 sequence (whole entry): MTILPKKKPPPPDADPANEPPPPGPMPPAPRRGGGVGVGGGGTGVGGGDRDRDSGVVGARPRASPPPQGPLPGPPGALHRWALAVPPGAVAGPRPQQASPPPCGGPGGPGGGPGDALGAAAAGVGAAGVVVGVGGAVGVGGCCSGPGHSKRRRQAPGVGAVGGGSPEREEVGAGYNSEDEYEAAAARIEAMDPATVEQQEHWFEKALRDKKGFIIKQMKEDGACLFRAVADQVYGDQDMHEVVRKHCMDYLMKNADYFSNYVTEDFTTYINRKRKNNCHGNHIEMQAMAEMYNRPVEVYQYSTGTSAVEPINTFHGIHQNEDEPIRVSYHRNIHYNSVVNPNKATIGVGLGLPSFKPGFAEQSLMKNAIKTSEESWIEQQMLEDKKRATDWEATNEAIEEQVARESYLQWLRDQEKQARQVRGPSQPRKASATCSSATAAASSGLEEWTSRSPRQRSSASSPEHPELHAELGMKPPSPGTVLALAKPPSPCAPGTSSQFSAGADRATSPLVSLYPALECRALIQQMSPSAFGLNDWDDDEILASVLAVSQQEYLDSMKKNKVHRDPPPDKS
Procedure, shortened: as §1

Measured: log2 ratio of Biotin-Ahx-Ub-VS probe labelling

Sequence of ATXN3 (P54252 whole entry): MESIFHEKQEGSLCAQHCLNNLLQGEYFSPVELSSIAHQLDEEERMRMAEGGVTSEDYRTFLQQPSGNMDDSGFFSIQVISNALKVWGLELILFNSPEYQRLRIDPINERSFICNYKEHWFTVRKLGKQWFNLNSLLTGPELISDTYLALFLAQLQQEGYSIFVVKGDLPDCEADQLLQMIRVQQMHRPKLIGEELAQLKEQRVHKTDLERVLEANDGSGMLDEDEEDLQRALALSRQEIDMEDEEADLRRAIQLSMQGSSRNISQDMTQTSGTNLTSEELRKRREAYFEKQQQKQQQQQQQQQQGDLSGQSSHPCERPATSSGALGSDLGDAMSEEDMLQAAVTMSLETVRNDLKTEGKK
Sequence of EIF3H (O15372 whole entry): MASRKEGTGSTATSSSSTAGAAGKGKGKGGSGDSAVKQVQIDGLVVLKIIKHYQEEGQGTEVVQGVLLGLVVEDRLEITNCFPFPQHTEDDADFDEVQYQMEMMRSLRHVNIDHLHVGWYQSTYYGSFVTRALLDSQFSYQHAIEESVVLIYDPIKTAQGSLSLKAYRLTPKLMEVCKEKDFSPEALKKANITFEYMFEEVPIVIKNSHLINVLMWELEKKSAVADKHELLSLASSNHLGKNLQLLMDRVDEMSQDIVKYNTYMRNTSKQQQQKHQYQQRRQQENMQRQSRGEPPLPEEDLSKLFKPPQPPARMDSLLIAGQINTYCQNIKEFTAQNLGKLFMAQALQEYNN
Sequence of OTUB1 (Q96FW1 whole entry): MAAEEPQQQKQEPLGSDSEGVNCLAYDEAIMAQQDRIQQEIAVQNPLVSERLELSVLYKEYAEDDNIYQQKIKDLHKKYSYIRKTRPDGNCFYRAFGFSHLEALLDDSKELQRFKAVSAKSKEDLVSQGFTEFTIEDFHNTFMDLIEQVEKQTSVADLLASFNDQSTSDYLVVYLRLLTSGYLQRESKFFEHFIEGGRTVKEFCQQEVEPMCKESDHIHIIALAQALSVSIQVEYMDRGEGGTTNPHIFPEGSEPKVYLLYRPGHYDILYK
Sequence of EIF3F (O00303 whole entry): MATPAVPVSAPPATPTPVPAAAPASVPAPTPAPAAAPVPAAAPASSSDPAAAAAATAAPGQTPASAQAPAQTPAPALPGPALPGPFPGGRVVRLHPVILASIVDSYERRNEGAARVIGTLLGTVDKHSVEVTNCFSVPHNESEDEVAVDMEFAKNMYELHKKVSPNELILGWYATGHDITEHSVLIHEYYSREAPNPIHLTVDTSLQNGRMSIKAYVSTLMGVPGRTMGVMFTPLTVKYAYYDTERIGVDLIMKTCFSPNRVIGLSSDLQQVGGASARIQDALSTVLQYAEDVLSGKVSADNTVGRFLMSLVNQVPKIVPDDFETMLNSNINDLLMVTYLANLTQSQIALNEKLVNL

Cl.O=C(CCl)N[C@H]1C[C@@H](n2cccn2)C1
inactive: ALG13 -0.266 | ATXN3 -0.161 | EIF3F -0.862 | EIF3H 0.149 | FAM105A -0.138 | OTUB1 -0.581 | OTUD4 -0.0468 | OTUD5 -0.587
active: BAP1 -1.24

— the supplement of paper PMC11732987, “Enantioselective OTUD7B fragment discovery through chemoproteomics screening and high-throughput optimisation” (Communications Chemistry, 2025)
